According to PubChem BioAssay (NCI):
This is part of a sample that, as a whole, favours compounds with a hit. Of some 83,000 tested, about 20% had one in any assay.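 Step 1: grow cells in 96-well plates. Step 2: add test compound at a single concentration. Step 3: incubate 48 h. Step 4: record percent growth.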 Active and inactive are the calls of the source. How the source made its calls: active means growth percent below 10; inactive means the rest.

Columns and labels:
Assay in all cases: NCI-60 one-dose screen, 48 h (100 = growth as untreated, 0 = no growth, -100 = all killed)
Conditions in all cases: 10 µM unless noted
[1] = system: BT-549 breast
[2] = system: MDA-MB-435 melanoma
[3] = system: SW-620 colon
[4] = system: MCF7 breast
[5] = system: HCT-116 colon
[6] = system: HCC-2998 colon
[7] = system: KM12 colon

Measured: growth

COc1ccc(-c2nc(SCC(C)C)nc(Nc3ccc(C(=O)O)cc3)c2C#N)cc1
inactive: [1] 85.6% | [2] 99.5% | [3] 102% | [4] 67.2% | [5] 85.1% | [6] 97.7% | [7] 91.8%

CNCCCNCCCCNCCCN1C(=O)c2ccc3c4c(ccc(c24)C1=O)C(=O)N(CCCNCc1ccccc1OC)C3=O
inactive: [1] 57.8% | [3] 19.8% | [5] 11.1% | [6] 31.5% | [7] 12%
active: [2] 1.07% | [4] 7.86%

C#CCCCCCCC[C@@H]1OC(=O)[C@H]([C@@H](C)CC)NC(=O)[C@H]([C@@H](C)CC)NC(=O)CC(=O)[C@@H]1C
inactive: [1] 108% | [2] 105% | [3] 98.2% | [4] 95.4% | [5] 93.4% | [6] 106% | [7] 100%

O=C(Nc1cccc(Cn2c(=O)[nH]c3ccc(Oc4ncccn4)cc3c2=O)c1)c1ccc(Cl)cc1
inactive: [1] 41.6% | [2] 43% | [3] 71.5% | [4] 28% | [5] 39.2% | [6] 81.7% | [7] 15.3%

C/C=C(/C)C(=O)OC1C=C(CO)C(=O)C(OC(=O)C2(C)OC2C)C1C(C)C (stereo not drawn)
active: [1] -7.25% | [2] -31.8% | [3] -26.8% | [4] 8.26% | [5] -58.9% | [6] -87.6% | [7] -56.3%

CCc1ccc(C(=Nc2ccc(N(C)C(=O)CN3CCN(C)CC3)cc2)c2c(O)[nH]c3ccc(C(=O)OC)cc23)cc1
active: [1] -87.9% | [2] -20.5% | [3] -67.3% | [4] -68.4% | [5] -67.9% | [6] -92% | [7] -60.8%

CCOC(=O)c1c(C)oc2ncnc(Nc3ccc(C(=O)NCCc4ccccc4)cc3)c12
inactive: [1] 67.3% | [2] 87.5% | [3] 105% | [4] 78.6% | [5] 64.8% | [6] 91.5% | [7] 89%

O=C1CCNC1
inactive: [1] 105% | [2] 104% | [3] 103% | [4] 103% | [5] 105% | [6] 118% | [7] 111%

c1cc[c]([Bi]([c]2ccccc2)[c]2ccccc2)cc1
inactive: [1] 96.8% | [2] 90.4% | [3] 92.9% | [4] 97.5% | [5] 104% | [6] 96.5% | [7] 97.1%

COC(=O)c1ccc2[nH]c(O)c(C(=Nc3ccc(N(C)C(=O)CN4CCN(C)CC4)cc3)c3ccc4c(c3)OCO4)c2c1
inactive: [2] 21.2% | [4] 11.1% | [6] 16%
active: [1] 3.64% | [3] 0.696% | [5] 0.577% | [7] 4.89%

COc1cccc(CNC(=O)c2cccc(C3CC(=O)c4c(cc(OC)c(OC)c4OC)O3)c2)c1 (stereo not drawn)
inactive: [1] 32.8% | [3] 34.9% | [4] 25.3% | [5] 18.5% | [6] 95.2% | [7] 41.8%
active: [2] -42.4%

O=C(Nc1cccc(Cn2c(=O)[nH]c3ccc(Oc4ncccn4)cc3c2=O)c1)c1cccc(F)c1
inactive: [1] 71.4% | [2] 51% | [3] 95.3% | [4] 57.9% | [5] 70.8% | [6] 92.5% | [7] 66.6%

O=C(Nc1cccc(Cn2c(=O)[nH]c3ccc(Oc4ncccn4)cc3c2=O)c1)c1cc(Cl)cc(Cl)c1
inactive: [2] 67.3% | [3] 89.5% | [4] 64% | [5] 59.9% | [6] 85.6% | [7] 40.6%
active: [1] -3.71%

CC(=O)/C(=C/c1ccc(-c2ccccc2)cc1)C(=O)c1ccccc1
inactive: [1] 89.5% | [2] 80.9% | [3] 85.5% | [4] 39.6% | [5] 57.6% | [6] 98.9% | [7] 80.5%

CCN(CC)CCCNc1c2ccc(Cl)cc2nc2ccc(OC)cc12
active: [1] -20.4% | [2] -90.5% | [3] 3.44% | [4] -16.4% | [5] -4.77% | [6] -68.1% | [7] 0.483%

CC1(C)NCCC[C@]2(C)[C@H]3CC=C4[C@@H]5C[C@](C)(COC(=O)c6ccccc6C(=O)O)CC[C@]5(C)CC[C@@]4(C)[C@]3(C)CC[C@@H]12
inactive: [1] 72.4% | [2] 62.4% | [3] 67.2% | [4] 41.1% | [5] 16.5% | [6] 73.4% | [7] 55.2%

Cc1ccc(C(=O)Nc2ccc(CN3CCN(C)CC3)c(C(F)(F)F)c2)cc1C#Cc1cncc2ncccc12
inactive: [6] 34.8%
active: [1] -82.3% | [2] -93.3% | [3] -66.6% | [4] -65.4% | [5] -84.7% | [7] -81.6%

N#Cc1ccc(OCc2nc(N)nc(N)c2-c2ccc(Cl)c(Cl)c2)cc1
inactive: [1] 34.2% | [2] 15.9% | [3] 21.8% | [4] 15.2% | [5] 11.9% | [6] 40.4% | [7] 43.2%

C#CCCCCCCC[C@@H]1OC(=O)[C@H]([C@@H](C)CC)NC(=O)[C@@H]([C@@H](C)CC)NC(=O)CC(=O)[C@@H]1C
inactive: [1] 104% | [2] 107% | [3] 101% | [4] 99% | [5] 94.8% | [6] 109% | [7] 105%

NC(=O)c1c(Nc2ccccc2)nn2cc(-c3nc4ccccc4s3)c(N)nc12
inactive: [1] 102% | [2] 102% | [3] 105% | [4] 81.4% | [5] 99.1% | [6] 97.3% | [7] 99.5%

COc1ccccc1C(=O)Nc1cccc(-c2cc(=O)c3c(OC)c(OC)c(OC)cc3o2)c1
inactive: [1] 45.9% | [2] 43.5% | [3] 63.4% | [4] 53.4% | [5] 36.7% | [6] 67.8% | [7] 38.4%

COC(=O)C1CC(=O)N(C(=O)Nc2ccc(Cl)cc2Cl)C1 (stereo not drawn)
inactive: [1] 95.9% | [2] 107% | [3] 105% | [4] 87.6% | [5] 98.1% | [6] 107% | [7] 104%

Br/C(=N\Nc1nn[nH]n1)c1ccccc1
inactive: [1] 99% | [2] 111% | [3] 102% | [4] 95.3% | [5] 104% | [6] 118% | [7] 114%

Cc1ccc(C(=O)Nc2ccc(CN3CCN(C)CC3)c(C(F)(F)F)c2)cc1C#Cc1cnc(N)c2ccc(F)cc12
active: [1] -95.9% | [2] -93.2% | [3] -83.6% | [4] -79.7% | [5] -96.5% | [6] -78.5% | [7] -76.9%

C/C(=N\Nc1ccc(Cl)cn1)c1ccccn1
inactive: [2] 26.4% | [3] 27% | [6] 27% | [7] 20%
active: [1] 9.46% | [4] 3.89% | [5] 1.21%

Brc1ccc(-c2nc3ccccc3s2)cc1
inactive: [1] 101% | [2] 105% | [3] 94.5% | [4] 58.7% | [5] 89.4% | [6] 110% | [7] 97.3%

CCOC(=O)c1ccc2n1CCCc1cnc(NC(C)=O)nc1-2
inactive: [1] 104% | [2] 102% | [3] 106% | [4] 101% | [5] 107% | [6] 122% | [7] 109%

CCC(C)C1NC(=O)C(CCCCN)NC(=O)C(CCCCN)NC(=O)C(CC(C)C)NC(=O)C(CCCCN)NC(=O)C(C(C)CC)NC(=O)C(C(C)C)NC(=O)C(C(C)CC)NC(=O)C(CCCCN)NC(=O)C(CCCCN)NC(=O)C(C)NC(=O)C(CCCCN)NC(=O)C(CC(C)C)NC1=O (stereo not drawn)
inactive: [1] 35.5% | [2] 26.5% | [3] 39.1% | [4] 22.5% | [5] 10.7% | [6] 23.2%
active: [7] 6.18%

COc1cc2oc(-c3ccc(NC(=O)c4ccccc4)cc3)cc(=O)c2c(OC)c1OC
inactive: [1] 75.6% | [2] 95% | [3] 93.2% | [4] 75% | [5] 91.3% | [6] 89.8% | [7] 90.6%

COc1ccc2cnc(N)c(C#Cc3cc(C(=O)Nc4ccc(CN5CCN(C)CC5)c(C(F)(F)F)c4)cnc3C)c2c1
inactive: [1] 54.7% | [2] 26.2% | [3] 13.8% | [4] 39% | [5] 20.5% | [6] 86.1% | [7] 11%

CCOC(=O)C(C)C(C)(O)c1ccccc1 (stereo not drawn)
inactive: [1] 105% | [2] 102% | [3] 114% | [4] 93.6% | [5] 97.1% | [6] 84.4% | [7] 97.7%

O=C(Nc1cccc2[nH]c(C(F)(F)F)nc12)c1ccc(F)cc1
inactive: [1] 87.5% | [2] 87.2% | [3] 91.5% | [4] 83.8% | [5] 84.4% | [6] 115% | [7] 73.1%

c1ccc(C(=NNc2nc3ccccc3o2)c2ccccn2)nc1
inactive: [1] 18.7% | [2] 25.2% | [3] 29.7% | [6] 44.3% | [7] 24.6%
active: [4] 6.93% | [5] 4.99%

COc1cc(-c2c3c(cn2CCN2CCCCC2)-c2oncc2CC3)cc(OC)c1OC
inactive: [1] 105% | [2] 101% | [3] 95.2% | [4] 91% | [5] 89.5% | [6] 106% | [7] 107%
